Records with an inconclusive call do not appear. Where a call stands in place of a potency, no number is given. Activity calls are given as the source filed them. Unless noted, calls come from the whole dose curve; as a rule, active = well fitted curve in the direction sought with a large enough effect in the repeat runs; inconclusive = weak or mixed curves; inactive = no such curve, though single readings can be large; an effect the other way counts as inactive or inconclusive.
What was measured:
[1] = qHTS assay to identify aromatase inhibitors - cell viability counter screen (AID 743084);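 note: cells stimulated with testosterone during compound exposure; nearly all actives have a fitted effect of over 55% in size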
[2] = molecular target: Aryl hydrocarbon receptor (Homo sapiens) (UniProt P35869); experiment: qHTS assay to identify small molecule that activate the aryl hydrocarbon receptor (AhR) signaling pathway (AID 743085); note: nearly all actives have a fitted effect of over 15% in size; note: potency is the fitted concentration of half-maximal effect;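 for activation: HG2L7.5c1 human HepG2 liver cells with stably integrated DRE-driven firefly reporter; series mostly up to about 70 µM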
Method in brief: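 Steps: seed HepG2-AhR-luc cells; allow 5 h at 37C; pin-transfer test compound or vehicle; incubate 24 h at 37C; add viability dye (30 min, 37C) and read fluorescence; add luciferase substrate (30 min, RT) and read luminescence.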

[3] = molecular target: Peroxisome proliferator-activated receptor gamma (Homo sapiens) (UniProt P37231); experiment: qHTS assay to identify small molecule agonists of the peroxisome proliferator-activated receptor gamma (PPARg) signaling pathway (AID 743094; active = well fitted activation curve with a large enough effect in the signal ratio in the repeat runs, not every such curve was filed as active; the % refers to the signal ratio)
Method in brief: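 Fluorescence-based beta-lactamase readout in HEK293H PPARg UAS-bla cells after 17 h compound exposure (37C) and 1 h B/G FRET substrate incubation at room temperature.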

[4] = molecular target: Peroxisome proliferator-activated receptor gamma (Homo sapiens) (UniProt P37231); experiment: qHTS assay to identify small molecule antagonists of the peroxisome proliferator-activated receptor gamma (PPARg) signaling pathway (AID 743191; calls by dose curve; note: series mostly up to about 63 µM; nearly all actives have a fitted effect of over 30% in size)
Method in brief: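 GeneBLAzer PPARg UAS-bla HEK293H cells, 5 h post-plating, exposed to compounds 17 h at 37C. LiveBLAzer B/G FRET substrate added for 1 h at room temperature; beta-lactamase reporter read by fluorescence intensity.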

[5] = qHTS assay to identify small molecule antagonists of the peroxisome proliferator-activated receptor gamma (PPARg) signaling pathway - cell viability counter screen (AID 743194); note: nearly all actives have a fitted effect of over 55% in size
Method in brief: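 Cytotoxicity counter screen in PPARg-bla HEK293H cells, same wells as reporter assay. Compounds plus 50 nM rosiglitazone (final) for 17 h at 37 C, then viability read by CellTiter-Glo luminescence.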

[6] = qHTS assay for small molecule agonists of the antioxidant response element (ARE) signaling pathway (AID 743202; active = well fitted activation curve with a large enough effect in the signal ratio in the repeat runs, not every such curve was filed as active; the % refers to the signal ratio)
Method in brief: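 HepG2 ARE-bla cells; 16 h treatment at 37 C; FRET-based beta-lactamase fluorescence read after 2 h substrate incubation at room temperature.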

[7] = qHTS assay for small molecule agonists of the antioxidant response element (ARE) signaling pathway - cell viability counter screen (AID 743203; calls by dose curve; note: nearly all actives have a fitted effect of over 55% in size)
Method in brief: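 Parallel cytotoxicity read-out for the ARE-bla screen: HepG2 reporter cells, 16 hrs with compounds, then CellTiter-Glo luminescence.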

[8] = qHTS assay for small molecule activators of the heat shock response signaling pathway - cell viability counter screen (AID 743209); note: nearly all actives have a fitted effect of over 50% in size
Method in brief: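 To flag cytotoxic compounds, HSE-bla HeLa cells plated at 1500 cells/well were dosed for 5 h at 37 C, followed by the reporter FRET read and then CellTiter-Glo, with luminescence recorded 30 min after reagent addition.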

[9] = qHTS assay for small molecule activators of the heat shock response signaling pathway (AID 743210; active = well fitted activation curve with a large enough effect in the signal ratio in the repeat runs, with a control signal flat, not every such curve was filed as active; the % refers to the signal ratio;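 note: HeLa cells with beta-lactamase reporter driven by heat shock elements; series mostly up to about 63 µM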)
Method in brief: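 Following overnight attachment, HSE-bla HeLa cells received test compounds for 5 h at 37 C; beta-lactamase activity was then detected via FRET substrate fluorescence.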

[10] = qHTS assay to identify small molecule that activate the aryl hydrocarbon receptor (AhR) signaling pathway - cell viability counter screen (AID 743086);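 note: HepG2 liver cells carrying the AhR DRE luciferase reporter; series mostly up to about 70 µM; nearly all actives have a fitted effect of over 45% in size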
Method in brief: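 HepG2-AhR-luc (HG2L7.5c1) cells, 4000/well, treated 24 h at 37 C with compound; viability measured as CellTiter-Fluor fluorescence after 30 min in the same wells as the luciferase read.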

Sequence of Aryl hydrocarbon receptor (Homo sapiens) (P35869 whole entry, looked up): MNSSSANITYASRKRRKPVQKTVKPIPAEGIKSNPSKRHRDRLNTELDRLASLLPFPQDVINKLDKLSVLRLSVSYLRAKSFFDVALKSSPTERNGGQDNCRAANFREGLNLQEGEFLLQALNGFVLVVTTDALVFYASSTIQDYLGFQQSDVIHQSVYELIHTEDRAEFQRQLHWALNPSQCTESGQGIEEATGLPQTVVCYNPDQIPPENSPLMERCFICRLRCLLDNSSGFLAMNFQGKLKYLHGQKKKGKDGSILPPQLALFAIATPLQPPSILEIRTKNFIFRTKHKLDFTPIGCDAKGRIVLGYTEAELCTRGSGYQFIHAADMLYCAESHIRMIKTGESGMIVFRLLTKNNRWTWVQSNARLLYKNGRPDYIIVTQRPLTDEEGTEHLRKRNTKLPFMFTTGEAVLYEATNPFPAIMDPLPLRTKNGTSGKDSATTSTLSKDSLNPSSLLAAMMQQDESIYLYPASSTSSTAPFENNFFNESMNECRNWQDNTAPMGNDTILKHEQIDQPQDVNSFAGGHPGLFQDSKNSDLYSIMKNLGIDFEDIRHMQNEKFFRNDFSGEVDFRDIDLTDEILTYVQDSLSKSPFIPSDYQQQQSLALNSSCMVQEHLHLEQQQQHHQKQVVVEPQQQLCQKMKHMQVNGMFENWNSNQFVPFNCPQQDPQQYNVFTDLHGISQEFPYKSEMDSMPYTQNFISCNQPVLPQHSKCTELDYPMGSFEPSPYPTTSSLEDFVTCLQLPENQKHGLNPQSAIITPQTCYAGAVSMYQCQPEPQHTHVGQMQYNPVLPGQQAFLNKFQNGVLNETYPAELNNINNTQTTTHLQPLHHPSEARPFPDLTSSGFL
Sequence of Peroxisome proliferator-activated receptor gamma (Homo sapiens) (P37231 whole entry, looked up): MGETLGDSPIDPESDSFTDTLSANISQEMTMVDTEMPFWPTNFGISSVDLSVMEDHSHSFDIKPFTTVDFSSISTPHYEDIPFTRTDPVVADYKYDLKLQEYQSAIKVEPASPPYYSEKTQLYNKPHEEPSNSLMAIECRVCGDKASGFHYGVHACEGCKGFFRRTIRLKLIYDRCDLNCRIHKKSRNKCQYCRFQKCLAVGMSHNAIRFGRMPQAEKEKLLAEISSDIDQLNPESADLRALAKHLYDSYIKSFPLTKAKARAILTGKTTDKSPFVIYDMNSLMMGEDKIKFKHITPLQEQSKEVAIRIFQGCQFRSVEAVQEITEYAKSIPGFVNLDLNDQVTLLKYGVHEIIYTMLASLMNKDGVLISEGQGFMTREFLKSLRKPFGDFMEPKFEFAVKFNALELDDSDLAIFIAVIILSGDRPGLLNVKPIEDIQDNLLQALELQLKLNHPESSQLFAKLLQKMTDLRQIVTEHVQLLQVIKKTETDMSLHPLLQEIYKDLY

| SMILES | Potency [1] | Potency [2] | outcome [3] | Potency [4] | outcome [5] | Potency [6] | Potency [7] | outcome [8] | outcome [9] | Potency [10] |
| --- | --- | --- | --- | --- | --- | --- | --- | --- | --- | --- |
| CC1(C)C(O)C(C)(C)C1O (stereo not given) | inactive | inactive | inactive | inactive | inactive | inactive | inactive | inactive | inactive | – |
| Nc1ccc(S(=O)(=O)Nc2ccnn2-c2ccccc2)cc1 | inactive | inactive | inactive | inactive | inactive | inactive | inactive | inactive | inactive | – |
| CCC(=O)OC(C)c1ccccc1 (stereo not given) | inactive | inactive | – | inactive | inactive | – | inactive | inactive | – | inactive |
| CC1(C)CO[C@@H](CC(=O)O)CN1 | inactive | inactive | – | – | inactive | inactive | inactive | inactive | – | inactive |
| CCCCNC(=O)NCCCC | inactive | inactive | inactive | inactive | inactive | – | inactive | inactive | inactive | – |
| COC(=O)CC(C)=O | inactive | inactive | inactive | inactive | inactive | inactive | inactive | inactive | inactive | – |
| CCOC(=O)c1c(C)n(C)c2ccc(O)cc12 | inactive | 1.68 µM (active) | – | – | inactive | – | inactive | inactive | inactive | inactive |
| O=c1[nH]c(=O)n([C@H]2C[C@H](O)[C@@H](CO)O2)cc1I | inactive | inactive | inactive | inactive | inactive | inactive | inactive | inactive | inactive | – |
| CCCCC(CC)COC(=O)c1ccccc1O (stereo not given) | inactive | inactive | inactive | inactive | inactive | inactive | inactive | – | inactive | – |
| CO[C@]12C[C@@H](COC(=O)c3cncc(Br)c3)CN(C)[C@@H]1Cc1cn(C)c3cccc2c13 | inactive | 29.8 µM (active) | inactive | – | inactive | – | inactive | inactive | inactive | inactive |
| Nc1nc2c(ncn2COC(CO)CO)c(=O)[nH]1 | inactive | inactive | inactive | inactive | inactive | inactive | inactive | inactive | inactive | – |
| CN1CCC(=C2c3ccccc3CC(=O)c3sccc32)CC1 | inactive | inactive | – | inactive | inactive | – | inactive | inactive | inactive | inactive |
| O=C(O)Cc1ccc(CCNS(=O)(=O)c2ccc(Cl)cc2)cc1 | inactive | inactive | – | inactive | inactive | inactive | inactive | – | inactive | inactive |
| CCO/C([O-])=N/c1c[n+](N2CCOCC2)no1 | inactive | inactive | – | – | inactive | inactive | inactive | inactive | inactive | inactive |
| NS(=O)(=O)c1cc(C(=O)O)cc(N2CCCC2)c1Oc1ccccc1 | inactive | inactive | – | – | inactive | inactive | inactive | inactive | inactive | inactive |
| CC(=O)Nc1ccc(S(N)(=O)=O)cc1 | inactive | inactive | inactive | inactive | inactive | inactive | inactive | inactive | – | – |
| CCOc1ccc(C(=O)OCCN(CC)CC)cc1 | inactive | inactive | inactive | inactive | inactive | inactive | inactive | inactive | – | – |
| O=C1CCCCCCCCCCCN1 | inactive | inactive | – | – | inactive | inactive | inactive | inactive | – | inactive |
